# According to PubChem BioAssay (NCATS):
# Results filed as inconclusive are left out. Where a call stands in place of a potency, no number is given. A number with no mark means an inactive call. Activity calls are given as the source filed them. Calls come from the whole dose curve; as a rule, active = well fitted inhibition curve with a large enough effect; inconclusive = small, poorly fitted or top-dose-only effect; inactive = flat fitted curve, though single readings scatter.
# Experiments:
# [1] = qHTS profiling for inhibitors of Plasmodium falciparum proliferation (AID 504749); for all read-outs here: nearly all actives have a fitted effect of over 60% in size; conditions: P. falciparum in erythrocytes, SYBR Green DNA, 72 h; for activity, negative = inhibition: at 28.7 µM (top of the series)
# In short: (§1)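 Each compound contacts P. falciparum-infected red blood cells for 72 h at 37 C; lysis buffer (Tris, EDTA, saponin, Triton X, SYBR Green I) is added and fluorescence measured next morning; values normalized to controls.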
# 3D7 = assay: as above; conditions: P. falciparum in erythrocytes, SYBR Green DNA, 72 h; series mostly up to 28.7 µM
# In short: as §1
# 7G8 = assay: as above; conditions: P. falciparum in erythrocytes, SYBR Green DNA, 72 h; series mostly up to 28.7 µM
# In short: as §1
# AA1029 = assay: as above; conditions: P. falciparum in erythrocytes, SYBR Green DNA, 72 h; series mostly up to 28.7 µM
# In short: as §1
# AS120 = assay: as above; conditions: P. falciparum in erythrocytes, SYBR Green DNA, 72 h; series mostly up to 28.7 µM
# In short: as §1
# ATS189 = assay: as above; conditions: P. falciparum in erythrocytes, SYBR Green DNA, 72 h; series mostly up to 28.7 µM
# In short: as §1
# ATS95 = assay: as above; conditions: P. falciparum in erythrocytes, SYBR Green DNA, 72 h; series mostly up to 28.7 µM
# In short: as §1
# C2A = assay: as above; conditions: P. falciparum in erythrocytes, SYBR Green DNA, 72 h; series mostly up to 28.7 µM
# In short: as §1
# CP185 = assay: as above; conditions: P. falciparum in erythrocytes, SYBR Green DNA, 72 h; series mostly up to 28.7 µM
# In short: as §1
# CP191 = assay: as above; conditions: P. falciparum in erythrocytes, SYBR Green DNA, 72 h; series mostly up to 28.7 µM
# In short: as §1
# CP192 = assay: as above; conditions: P. falciparum in erythrocytes, SYBR Green DNA, 72 h; series mostly up to 28.7 µM
# In short: as §1
# CP194 = assay: as above; conditions: P. falciparum in erythrocytes, SYBR Green DNA, 72 h; series mostly up to 28.7 µM
# In short: as §1
# CP201 = assay: as above; conditions: P. falciparum in erythrocytes, SYBR Green DNA, 72 h; series mostly up to 28.7 µM
# In short: as §1
# CP203 = assay: as above; conditions: P. falciparum in erythrocytes, SYBR Green DNA, 72 h; series mostly up to 28.7 µM
# In short: as §1
# CP211 = assay: as above; conditions: P. falciparum in erythrocytes, SYBR Green DNA, 72 h; series mostly up to 28.7 µM
# In short: as §1
# CP215 = assay: as above; conditions: P. falciparum in erythrocytes, SYBR Green DNA, 72 h; series mostly up to 28.7 µM
# In short: as §1
# CP217 = assay: as above; conditions: P. falciparum in erythrocytes, SYBR Green DNA, 72 h; series mostly up to 28.7 µM
# In short: as §1
# Potency is the fitted concentration of half-maximal effect.
Structure (SMILES),"activity, negative = inhibition ([1]; parasite line A) [%]","activity, negative = inhibition ([1]; parasite line B) [%]",Potency (3D7),Potency (7G8),Potency (AA1029),Potency (AS120),Potency (ATS189),Potency (ATS95),Potency (C2A),Potency (CP185),Potency (CP191),Potency (CP192),Potency (CP194),Potency (CP201),Potency (CP203),Potency (CP211),Potency (CP215),Potency (CP217),Potency ([1]; parasite line A),Potency ([1]; parasite line B)
NC(=O)c1cn(Cc2c(F)cccc2F)nn1,14.6,0.958,inactive,inactive,inactive,inactive,inactive,inactive,inactive,inactive,inactive,inactive,inactive,inactive,inactive,inactive,inactive,inactive,,
O=C(O)CN(CCN(CC(=O)O)CC(=O)O)CCN(CC(=O)O)CC(=O)O,7.8,-1.15,inactive,inactive,inactive,inactive,inactive,inactive,inactive,inactive,inactive,inactive,inactive,inactive,inactive,inactive,inactive,inactive,,
CC(=O)[C@@]1(O)CC[C@H]2[C@@H]3CCC4=CC(=O)CC[C@]4(C)[C@H]3CC[C@@]21C,-9.44,1.51,inactive,inactive,inactive,inactive,inactive,inactive,inactive,inactive,inactive,inactive,inactive,inactive,inactive,inactive,inactive,inactive,,
O=C(O)CCCCCCCC(=O)O,9.73,11.2,inactive,inactive,inactive,inactive,inactive,inactive,inactive,inactive,inactive,inactive,inactive,inactive,inactive,inactive,inactive,inactive,,
CCNC(=O)N1CCN(CCCC(c2ccc(F)cc2)c2ccc(F)cc2)CC1,,,7080 nM (active),2000 nM (active),2240 nM (active),2240 nM (active),1120 nM (active),2240 nM (active),1410 nM (active),447 nM (active),1120 nM (active),7570 nM (active),7570 nM (active),7570 nM (active),6750 nM (active),5360 nM (active),4260 nM (active),1120 nM (active),1120 nM (active),1260 nM (active)
CCn1ccnc1CC1COc2ccccc2O1 (stereo not drawn),10.6,1.07,inactive,inactive,inactive,inactive,inactive,inactive,inactive,inactive,inactive,inactive,inactive,inactive,inactive,inactive,inactive,inactive,,
